Source: PubChem BioAssay (several laboratories)
A selection: hits, their analogues and other compounds. The true share with any hit is near 2.2%.
CHO-K1 Ca antag: nonselective inhibitor or artifact in parental CHO-K1 cells | ATP-induced calcium, Fluo-8 fluorescence | AID 602250 | inhibition, % at 3 µM | 0.6% of 360,000 active;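 active means inhibition above a per-plate cutoff, the plate's mean sample inhibition plus 3 SD, cut at about 24% in these data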;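 further: 0% = DMSO plus EC80 ATP and 100% = DMSO alone without ATP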
NTR1 ag: NTR1 (human) agonism; AID 493036; activation, % at 20 µM; NTR1-U2OS beta-arrestin-GFP spot imaging, agonist mode; P30989; 0.17% of 330,000 active;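 active means activation at or above 40% of the spot to cytoplasm intensity ratio, with at least 20 cells analyzed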;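 further: 0% = DMSO without peptide and 100% = 100 nM NTR1 peptide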
CHO-K1 Ca ag: M1 agonist counterscreen hit in parental CHO-K1 cells; Fluo-8 calcium fluorescence; scaled to maximal ATP response, vehicle zero; activation, % at 3 µM; 0.48% of 360,000 active; AID 602248; in the data active means activation above about 15%;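 further: untransfected CHO-K1 host cells lacking M1 receptor as counterscreen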
ANO1 activ: activators or potentiators of mouse TMEM16A chloride channel; HEK293 TMEM16A/YFP-H148Q/I152L, iodide quench fluorescence; hits give low values; 0.3% of 340,000 active; AID 623877; B-score at 10 µM; Q8BHY3;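 active means fluorescence-ratio B-score plate-corrected deviation score at least 3 library SD below zero, with starting fluorescence score within 5 deviations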;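 further: channel opened by trigger with iodide after compound preincubation; score built on the fluorescence ratio of max minus min over baseline; more negative score means more quench and so TMEM16A activation or potentiation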
Target sequence (Q8BHY3 whole entry, looked up): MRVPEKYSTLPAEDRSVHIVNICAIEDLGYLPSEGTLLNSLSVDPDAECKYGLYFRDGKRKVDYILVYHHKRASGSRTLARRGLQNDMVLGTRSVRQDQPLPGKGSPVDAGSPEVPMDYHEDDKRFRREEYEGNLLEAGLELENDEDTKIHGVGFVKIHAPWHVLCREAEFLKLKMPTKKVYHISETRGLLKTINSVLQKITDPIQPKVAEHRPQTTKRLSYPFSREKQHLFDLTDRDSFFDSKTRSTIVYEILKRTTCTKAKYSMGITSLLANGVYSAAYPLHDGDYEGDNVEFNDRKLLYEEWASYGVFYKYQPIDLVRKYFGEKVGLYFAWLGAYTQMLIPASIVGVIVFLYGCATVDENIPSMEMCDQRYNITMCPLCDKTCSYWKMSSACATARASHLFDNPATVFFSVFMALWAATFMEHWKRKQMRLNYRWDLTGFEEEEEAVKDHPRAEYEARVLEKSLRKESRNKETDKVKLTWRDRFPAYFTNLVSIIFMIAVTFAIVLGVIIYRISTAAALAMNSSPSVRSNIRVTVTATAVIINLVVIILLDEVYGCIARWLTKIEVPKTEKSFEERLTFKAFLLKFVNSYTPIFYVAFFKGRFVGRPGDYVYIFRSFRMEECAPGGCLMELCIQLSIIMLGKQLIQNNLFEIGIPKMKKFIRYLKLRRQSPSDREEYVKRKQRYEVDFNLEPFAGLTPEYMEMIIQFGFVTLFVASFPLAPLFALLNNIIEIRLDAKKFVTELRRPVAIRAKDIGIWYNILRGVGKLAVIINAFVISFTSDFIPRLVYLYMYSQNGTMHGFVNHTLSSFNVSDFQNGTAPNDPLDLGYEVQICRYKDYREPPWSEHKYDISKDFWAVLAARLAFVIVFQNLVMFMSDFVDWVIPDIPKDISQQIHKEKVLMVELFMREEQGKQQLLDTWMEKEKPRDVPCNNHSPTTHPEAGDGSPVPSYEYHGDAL
CHO-K1 Ca PAM: M1 PAM counterscreen hit in parental CHO-K1 cells; activation, % at 3 µM; ATP EC20, Fluo-8 calcium fluorescence; 0% at ATP EC20, 100% at ATP max; 0.02% of 360,000 active;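 active means activation above the run cutoff, the mean activation of all test compounds plus 3 SD, cut at about 40% in these data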;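 further: peak over basal fluorescence ratio in a 140 s read after ATP addition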
TMEM16A inh: mouse TMEM16A channel inhibition, primary screen; Q8BHY3; HEK293 TMEM16A/YFP iodide influx fluorescence, ionomycin; normalized B-score (activity score, 25-100; higher = stronger inhibition) at 10 µM; 1.2% of 310,000 active; AID 588511;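 active means ratio plate-corrected score three or more library SD toward inhibition, starting fluorescence score within five deviations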;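 further: score derived from kinetic fluorescence span divided by baseline fluorescence per well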
* = called active by the depositor; i = inactive; · = no result given.

SMILES	CHO-K1 Ca antag	NTR1 ag	CHO-K1 Ca ag	ANO1 activ	CHO-K1 Ca PAM	TMEM16A inh
O=C(COc1cc(F)ccc1[N+](=O)[O-])NCC1CCCO1 (stereo unspecified)	-17.2	0.8	1.9	i	10.9	·
Cc1cc(=O)[nH]c(NN=C2CCC(C(C)(C)C)CC2)n1 (stereo unspecified)	-4.9	1.3	19.3*	i	17.8	i
CC(C)(C)OC(=O)N[C@@H](Cc1ccccc1)c1nnc(S(=O)(=O)Cc2ccccc2)o1	·	8.2	·	·	·	i
CC1CC(C)CN(C(=O)COC(=O)COc2ccccc2C#N)C1 (stereo unspecified)	-1.7	5.7	-0.3	i	4.0	·
COc1cc(S(=O)(=O)N(Cc2cccs2)CC2CCCO2)ccc1-n1cnnn1 (stereo unspecified)	0.6	0.8	1.1	i	4.3	i
N/C(=N\OC(=O)c1ccccc1)c1ccn[nH]1	1.3	0.8	0.9	i	3.6	i
NCc1ccccc1	0.7	4.5	0.4	i	7.6	i
CC(C)OC(=O)c1cc(C(=O)c2cc(F)ccc2O)coc1=N	4.9	3.0	0.2	i	16.1	i
CCOC(=O)C1CCN(C(=O)c2ccc3c(c2)NC(=O)/C(=C/c2ccccc2)S3)CC1	11.2	5.7	0.2	-50.5*	-25.0	i
CC(=O)N(Cc1c(C#N)c2ccccc2n1C)c1ccccc1	7.8	-1.2	0.0	i	4.1	i
C[C@@H]1CN([C@@H](C)CO)C(=O)CCCn2nncc2CO[C@H]1CN(C)S(=O)(=O)c1cccc(F)c1	-12.6	·	0.8	·	14.3	·
COc1ccccc1Nc1nc2cc(C)ccc2cc1C#N	10.1	3.1	15.7*	i	14.0	i
Cc1nn(-c2ccccc2)c(Cl)c1/C=N/O	10.1	1.4	-0.3	i	4.9	i
CC(C)n1c(=O)c2ccccc2n1Cc1cn(Cc2cccs2)nn1	-3.8	·	-0.3	·	-10.0	·
Cc1ccc(S(=O)(=O)CC(=O)Nc2nc(-c3ccccc3)cs2)cc1	-5.0	3.3	0.2	-5*	0.2	i
Cc1ccc(SCCC(=O)Nc2cccc(N(C)S(C)(=O)=O)c2)cc1	41.8*	-0.7	25.0*	i	-1.6	i
COc1c(CC=C(C)C)cc(C2CC(=O)c3c(O)cc(O)cc3O2)c(CC=C(C)C)c1O (stereo unspecified)	·	11.6	·	·	·	100*
CN1CCC(=NNc2ncnc3sc4c(c23)CCCC4)CC1	27.1*	8.3	-0.1	i	-6.2	i
CC(=O)N1CCSc2ccc(S(=O)(=O)NCCc3ccc(C)cc3)cc21	-7.0	0.0	10.0	i	-14.0	i
Cc1csc(NC(=O)CSc2ncnc3c2cnn3-c2ccccc2Cl)n1	-3.1	0.1	4.5	i	5.1	100*
CC1(c2ccc(OC(F)F)cc2)NC(=O)N(CC(=O)Nc2ccc3c(c2)OCO3)C1=O (stereo unspecified)	-13.6	3.0	28.6*	-5.87*	19.9	i
CN1CCN(c2nc3c(c(=O)[nH]c(=O)n3C)n2CCSc2nc3ccccc3s2)CC1	27.2*	1.3	-0.3	i	-8.9	i
O=C(CSc1ncccn1)c1ccccc1Br	26.8*	0.3	0.4	i	-5.7	i
O=C(NN1C(=O)/C(=C\c2ccc(O)c([N+](=O)[O-])c2)SC1=S)c1ccccc1Cl	-0.4	0.6	2.2	-5.5*	-0.5	i
COc1ccc(CCN=C(N)NS(=O)(=O)c2ccc(C)cc2)cc1OC	2.9	0.6	0.0	i	9.4	i
SMILES	CHO-K1 Ca antag	NTR1 ag	CHO-K1 Ca ag	ANO1 activ	CHO-K1 Ca PAM	TMEM16A inh
O=C1c2ccccc2C(c2nnnn2-c2ccc3c(c2)OCCO3)N1CCCN1CCOCC1 (stereo unspecified)	-9.1	·	2.1	·	2.8	·
O=S(=O)(c1ccccc1)N1CCC(Oc2ccc(-n3cnnn3)cc2)CC1	2.5	4.8	17.7*	i	-11.9	i
Cc1cc2nc(-c3cccnc3SCC(=O)NC(C)C)[nH]c2cc1C	-2.6	1.4	15.6*	i	14.6	i
Cc1noc(C)c1C(=O)OC(C)C(=O)c1c[nH]c2ccccc12 (stereo unspecified)	2.1	·	1.0	·	5.4	·
COC1=NC(=C(c2ccccc2)c2ccccc2)OC1=O	-8.6	·	0.5	i	16.0	·
COc1ccc(/C=C/C(=O)c2cc(F)ccc2OC(=O)c2ccc(OC)c(OC)c2)cc1OC	1.6	7.5	3.7	i	15.0	i
CC(=O)Nc1ccc(NC(=O)c2cc([N+](=O)[O-])cc([N+](=O)[O-])c2)cc1	5.9	0.3	-0.1	i	-11.8	i
CC(C)Cc1ccc(C(C)CC2=CCC(CN(C)C)C2=O)cc1 (stereo unspecified)	-10.2	·	1.8	i	15.0	·
CC1(C(=O)O)CCCN1C(=O)c1ccco1 (stereo unspecified)	2.5	·	-0.7	·	-1.9	·
CCCCCCCCCCOC(=O)Cn1c(COc2cccc(C)c2)[n+](C)c2ccccc21	8.8	19.2	-0.4	i	4.4	100*
COc1ccccc1N1CCN(CC(=O)NCC2CCCO2)CC1 (stereo unspecified)	27.4*	2.3	-0.4	i	-8.6	i
Cc1cccc(S(=O)(=O)NC(=O)C2(C)CCN2C(=O)c2ccc(C3CCCCC3)cc2)c1 (stereo unspecified)	4.1	·	0.1	·	1.8	·
Cc1ccc2c(COC(=O)CC3Sc4ccccc4NC3=O)cc(=O)oc2c1C (stereo unspecified)	-12.1	4.2	1.0	i	23.4	i
COc1cc(/C=C2\SC(=S)N(Nc3ccccc3)C2=O)ccc1O	23.7*	-3.1	27.2*	i	8.4	i
CCOC(=O)Cc1nn(Cc2nc(-c3ccc(C#N)cc3)cs2)c(=O)c2ccccc12	-5.9	5.0	5.5	i	13.8	25*
O=c1c2ccccc2nnn1CSc1nc2ccccc2[nH]1	9.8	-2.6	1.2	-7.55*	-9.7	i
CN(C)c1ccc(C=Cc2nccc3ccccc23)cc1	25.4*	·	19.9*	·	-2.6	·
CCOc1ccc(S(=O)(=O)Nc2nc3ccccc3nc2-n2ccc(=NC(=O)c3ccccc3C)cc2)cc1	25.4*	4.9	23.9*	i	-4.2	i
CCOc1ccccc1C1C(C(N)=O)=C(C)Nc2nc(CCCO)nn21 (stereo unspecified)	26.7*	-0.9	-0.4	i	-8.6	i
CC(=O)NCCSc1ccc(S(=O)(=O)N2CCCC2)cn1	2.5	-2.4	1.5	-20.9*	5.6	·
CCOC(=O)N1CCN(C(=O)c2ccc3c(=O)n(Cc4ccc(Cl)cc4)c(=S)[nH]c3c2)CC1	-19.8	14.2	-0.3	i	9.4	i
Cc1ccc(C(=O)NN2C(=O)/C(=C/c3cn(C)c4ccccc34)SC2=S)cc1	-5.0	·	1.0	i	23.1	i
O=C(NC1CCCC1)c1ccc2nc(-c3ccco3)c(-c3ccco3)nc2c1	26.1*	3.4	0.0	i	-6.3	i
CCN(CC)S(=O)(=O)c1ccc(-c2csc(C)n2)cc1	-11.1	-0.6	0.6	i	-5.9	i
